# Source: PubChem
# AmpC inh detg: qHTS Inhibitors of AmpC Beta-Lactamase (assay with detergent); actives 0.041% (n = 370,000); P00811; Potency, µM (doses to about 114 µM), for the others: at the top dose activity change, negative = inhibition, actives largely listed as inhibitors; AmpC hydrolysis of nitrocefin, absorbance 480 nm, 0.01% Triton;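 note: 0% = no-compound wells and -100% = no-enzyme wells; nearly all actives have a fitted effect of over 25% in size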
# Target sequence (P00811 whole entry, looked up): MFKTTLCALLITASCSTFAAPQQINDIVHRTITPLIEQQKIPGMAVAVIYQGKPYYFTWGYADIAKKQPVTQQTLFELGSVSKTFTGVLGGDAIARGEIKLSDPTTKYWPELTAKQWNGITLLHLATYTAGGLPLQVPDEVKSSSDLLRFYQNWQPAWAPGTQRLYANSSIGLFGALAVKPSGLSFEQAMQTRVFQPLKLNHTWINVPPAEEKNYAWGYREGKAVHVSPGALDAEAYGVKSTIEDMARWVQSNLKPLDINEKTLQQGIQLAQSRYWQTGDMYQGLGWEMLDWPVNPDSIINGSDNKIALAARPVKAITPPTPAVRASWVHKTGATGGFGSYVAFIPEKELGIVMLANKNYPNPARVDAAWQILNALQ
#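 AmpC (5.3 nM in the dispensed reagent) in 20 mM phosphate pH 7.0 with 0.01% (detergent screen) or 0.0001% Triton X-100 was preincubated with compounds for 15 min at room temperature. Nitrocefin was then added from an 800 uM solution, and hydrolysis was followed at 480 nm.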
# AmpC no deterg: qHTS Inhibitors of AmpC Beta-Lactamase (assay without detergent) | Potency, µM (highest dose often 57.1 µM), inactives show at the top dose activity change, negative = inhibition, actives largely listed as inhibitors | AmpC nitrocefin hydrolysis, absorbance 480 nm, 0.0001% Triton | P00811 | actives 0.52% (n = 330,000);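 note: plate controls were no compound for no effect and no enzyme for full effect; nearly all actives have a fitted effect of over 20% in size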
#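 20 mM phosphate pH 7.0 + 0.01% (detergent screen) or 0.0001% Triton X-100; 5.3 nM AmpC reagent; cpd preinc 15 min RT; nitrocefin (800 uM stock) to start; A480 q20 s × 4 min; Activity was normalised to no-enzyme and no-compound control wells.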
# Tb PYK inh: qHTS of Trypanosoma Brucei Inhibitors | AID 624173, 2012 | TbPYK enzyme, Kinase-Glo Plus ATP luminescence, 45 min | pyruvate kinase (Trypanosoma brucei), Q57TT1 | actives 0.12% (n = 410,000) | Potency, µM (doses to about 76.8 µM), inactives show at the top dose activity, negative = inhibition, most hits filed as inhibitors; note: % is set by controls: 0 for no effect and ±100 for the full control effect; nearly all actives have a fitted effect of over 50% in size
#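 In this concentration-response screen, enzyme-free wells defined baseline while DMSO plates tracked drift. Each reaction combined TbPYK, substrate, compound and 130 uM ADP for 45 min at room temperature. Kinase-Glo Plus luminescence gave the signal.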
# RE007 growth inh: qHTS Assay for Inhibitors of the HIV-1 protein Vpr. S. pombe RE007 Vpr strain, BacTiter-Glo ATP luminescence, 24 h. Potency, µM (highest dose often 92.2 µM), inactives show top-dose activity change, negative = less growth, actives largely listed as inhibitors. actives 0.21% (n = 360,000); active = well fitted falling curve with a large enough effect; inconclusive = small, poorly fitted or top-dose-only effect; inactive = no such curve, though single readings can be large or run the other way; note: % is set by controls: 0 for no effect and ±100 for the full control effect; nearly all actives have a fitted effect of over 50% in size
#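 Fission yeast strain RE007, carrying one chromosomally integrated HIV-1 vpr copy, was seeded at OD 0.01 in PMG+AL medium with 23 nL pinned compound. After 24 h at 30 °C and 99% humidity, viability was read by BacTiter-Glo luminescence.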
# SARS PLP yeast: qHTS of Yeast-based Assay for SARS-CoV PLP; S. cerevisiae expressing SARS-CoV PLpro, growth rescue; Potency, µM (highest dose often 32.9 µM), for the others: top-dose activity, positive = growth rescue, most hits filed as activators; actives 0.19% (n = 330,000); AID 485353, 2010; calls by dose curve; note: 0% is about no effect; nearly all actives have a fitted effect of over 55% in size
# Sm TGR block: qHTS Assay for the Inhibitors of Schistosoma Mansoni Peroxiredoxins; Schistosoma mansoni thioredoxin glutathione reductase (TGR), Q962Y6; purified TGR, DTNB reduction, TNB absorbance 405 nm; Potency, µM (doses to about 114 µM), without a hit: top-dose activity change, negative = inhibition, hits mostly inhibitors; actives 3% (n = 360,000); AID 485364, 2010; note: % is set by controls: 0 for no effect and ±100 for the full control effect; nearly all actives have a fitted effect of over 60% in size
#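 Kinetic colorimetric format: TGR-catalysed, NADPH-driven DTNB reduction monitored via TNB absorbance. Enzyme dispensed at 20 nM; compound exposure 15 min at room temperature before reaction start.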
# * hit, by the source's call; u = inconclusive; x = no result shown; [ ] = another dose, or the depositor's remark. In the library only some 3.3% were active in any assay of this set; here they are far more common. Unless noted, calls come from the whole dose curve; as a rule, active = well fitted curve in the direction sought with a large enough effect; inconclusive = small, poorly fitted or top-dose-only effect, or another doubt; inactive = no such curve, though single readings can be large; an effect the other way counts as inactive or inconclusive. Potency is the fitted concentration of half-maximal effect.
SMILES,AmpC inh detg,AmpC no deterg,Tb PYK inh,RE007 growth inh,SARS PLP yeast,Sm TGR block
O=C(CC1C(=O)NCCN1Cc1ccc(-c2ccccc2)cc1)NCc1ccccc1 (stereo not given),2%,213%,-10%,-10%,-2%,u
COc1cccc(CNC(=O)CCCNC(=O)c2ccc(Cl)cc2)c1,-3%,30%,-4%,-26%,9%,22µM*
CC(C)OC(=O)c1cc2c(=O)[nH]c(C(Cl)(Cl)Cl)nc2o1,-4%,-25%,9%,3%,2%,28µM*
Cc1ccc2cccc(NC(=O)c3ccc(-c4ccc(Br)cc4)o3)c2n1,1%,x,2%,x,x,-20%
O=C(CSc1nc(=O)n(CCN2CCOCC2)c2c1CCC2)Nc1ccccc1,1%,x,2%,x,x,-8%
O=S(=O)(NCc1ccco1)c1ccc(Cl)cc1Cl,u,-17%,1%,7%,3%,45µM*
Cc1nn(CC(=O)NCCc2ccccc2Cl)c(=O)c2nn(-c3ccccc3)c(C)c12,25%,x,4%,x,x,9%
Cc1ccc(Cl)cc1N1CCN(C(=O)c2c(C)oc3ncnc(N4CCCCC4)c23)CC1,24%,x,1%,x,x,11%
COc1cc(C(=O)OCCNC(=O)c2cccnc2)cc(OC)c1OC,x,-12%,-13%,14%,-2%,x
CCC(CC)c1nn2c(=O)cc(COc3ccc(NC(=O)c4ccccc4Cl)cc3)nc2s1,6%,x,-1%,x,x,5%
Cc1nnc(N2C(=O)c3cccc4c([N+](=O)[O-])ccc(c34)C2=O)s1,5%,-14%,3%,u,-2%,4.5µM*
CCOC(=O)C1C2C=CC3(CN(Cc4ccco4)C(=O)C13)O2 (stereo not given),-15%,-1%,2%,9%,9%,32µM*
N=C1/C(=C\c2ccc(-c3cccc(Cl)c3)o2)C(=O)N=C2SC=C(c3ccccc3)N12,-7%,16µM*,-3%,-23%,8%,u
COc1ccc(-n2nnc(-c3nc(-c4cccs4)no3)c2N)cc1OC,0%,x,3%,x,x,3%
CCN(CC)CCn1c(NC(=O)c2ccccc2O)nc2ccccc21,u,227%,-1%,4%,-8%,45µM*
CCc1ccc(S(=O)(=O)/N=C2\C=C(Nc3cccc(C(=O)O)c3)C(=O)c3ccccc32)cc1,0%,-24%,-23%,-11%,-2%,-23%
N/C(COc1cccc(Cl)c1)=N\NS(=O)(=O)c1ccccc1,2%,0.32µM*,2%,34%,-1%,-2%
CC(=O)Oc1ccccc1C(=O)C=Cc1cccc([N+](=O)[O-])c1,x,x,7%,25µM*,x,x
CCOC(=O)c1c(C)[nH]c(C)c1S(=O)(=O)N1CCC(C(=O)Nc2ccc(OCC)cc2)CC1,-1%,x,-5%,x,x,-1%
Cc1c(C(=O)NC2CCCCC2C)oc2ccccc12 (stereo not given),0%,-1%,-11%,-7%,-13%,0.56µM*
CC(=O)N1N=C(c2cccs2)CC1c1cccs1 (stereo not given),-1%,-12%,1%,18%,0%,-8%[57.1 µM]
Cc1c(NC2=C(Cl)C(=O)N(c3ccccc3Cl)C2=O)c(=O)n(-c2ccccc2)n1C,-8%,-18%,-27%,x,13%,40µM*
CN(C)CC(C(=O)c1ccccc1)c1ccccc1 (stereo not given),u,-22%,-6%,40µM*,-17%,35µM*
CCOC(=O)C1CCN(C(=O)c2ccc3c(c2)N=C(CC)c2cc(C)ccc2S3)CC1,0%,x,7%,x,x,-8%
O=C(c1ccco1)N1CCN(C2CC(=O)N(c3ccc4c(c3)OCO4)C2=O)CC1 (stereo not given),-1%,-17%,-7%,-5%,-5%,-15%
SMILES,AmpC inh detg,AmpC no deterg,Tb PYK inh,RE007 growth inh,SARS PLP yeast,Sm TGR block
COc1ccc2nc(SCC(=O)NCc3ccccc3)[nH]c2c1,0%,-21%,-4%,12%,-9%,-23%
COC(=O)c1ccc(C(C2C(=O)CC(C)(C)CC2=O)C2C(=O)CC(C)(C)CC2=O)cc1,-14%,-3%,-3%,-10%,2%,u
CCOc1ccc(-n2c(CCc3ccccc3)n[nH]c2=S)cc1,7%,-17%,3.2µM*,13%,-2%,-27%
Cc1ccc(N2C(=O)[C@@H]3[C@H](C2=O)C2c4ccccc4C=CN2[C@@H]3C(=O)c2ccco2)c(C)c1 (stereo not given in full),-15%,3%,-7%,-4%,-9%,u
COc1ccc(C2C(C#N)=C(N)N(N(C)C)C3=C2C(=O)CC(C)(C)C3)cc1OC (stereo not given),2%,-7%,0%,7%,-1%,4%
Cc1ccc(-c2cc(=O)c3cc(C)ccc3[nH]2)cc1,u,-32%,1%,-27%,4%,-10%
Cc1ccc(/C=C2\C(=O)NC(=S)N(c3ccccc3F)C2=O)s1,1%,-31%,32µM*,-1%,-91%,7.9µM*
CCc1cc2c(=O)n(Cc3ccco3)c(SCC(=O)N3CCCc4ccccc43)nc2s1,-11%,-13%,-10%,1%,-6%,25µM*
CC1(C)CC2CC(C)(CN2/C=C2/CCCCC2=O)C1 (stereo not given),-1%,11%,-2%,2%,-1%,35µM*
COC(=O)CN(Cc1ccco1)S(=O)(=O)c1ccccc1,3%,-9%,3%,-2%,3%,22µM*
Cc1ccc(S(=O)(=O)NCCc2csc3nc(-c4ccccc4C)nn23)cc1,-6%,x,-1%,x,x,3%
NS(=O)(=O)c1ccc(S(=O)(=O)N(CCc2ccccc2)Cc2ccccn2)cc1,-9%,-2%,2%,7%,3.5µM*,-5%
Cc1cccc(N2C(=O)CS(=O)(=O)C23C(=O)N(C)c2ccccc23)c1 (stereo not given),-5%,x,-8%,x,x,6%
CC(=O)N(CCP(=O)(c1ccccc1)c1ccccc1)Cc1ccco1,-1%,-1%,-15%,1%,0%,-33%
